Records with an inconclusive call do not appear. More than one record can exist for a structure, and the calls need not agree. Active and inactive are the calls of the source. Rule for the calls, unless noted: active = hit-call score of the fitted dose curve at least 0.9, where 1 is the maximum; inactive = score below 0.9.
Tests used:
[1] = CCTE_Harrill_HTTr_Apoptosis_MCF7: CCTE's 6-hour Apoptosis Assessment for the High-Throughput Transcriptomics (HTTr) Platform, in MCF-7 cells cultured in DMEM + 10% fetal bovine serum, Harrill Lab (AID 2284011)
How it was run: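 Cells are dosed with test chemicals at eight concentrations and imaged 6 hours later for caspase-3/7 activity using a green fluorogenic detection reagent. Activity is fitted in both directions against DMSO controls.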

[2] = CCTE_Harrill_HTTr_CellCount_MCF7: CCTE's Cell Proliferation Assessment for the High-Throughput Transcriptomics (HTTr) Platform, Harrill Lab (AID 2284012; active = hit-call score of the fitted dose curve at least 0.9, where 1 is the maximum;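 note: count of Hoechst-stained nuclei per well by high-content imaging in MCF-7 cells; cells exposed to compound for six hours; intended direction is loss of nuclei count meaning fewer cells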)
How it was run: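 For this full-screen endpoint, MCF-7 cultures received eight compound dilutions for six hours. Well nuclei counts from Hoechst imaging were analyzed relative to DMSO.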

[3] = CCTE_Shafer_MEA_acute_burst_number: CCTE's Neural Acute Assay for Single-Electrode Bursts, Shafer Lab (AID 2284013)
How it was run: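 Burst totals were derived with adaptive spike detection (8x rms threshold) on filtered signals from rat cortical cultures; change relative to pre-treatment baseline after 40-min compound exposure (0.03-40 uM) was fitted in the negative direction against DMSO.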

[4] = CCTE_Shafer_MEA_acute_per_burst_spike_number_mean: CCTE's Neural Acute Assay for Average Number of Spikes Per Burst, Shafer Lab (AID 2284015);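 note: hits are decreases in mean spikes per burst versus baseline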
How it was run: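 Percent change in mean spikes per single-electrode burst is compared between a 40 min baseline and a 40 min recording with compound (0.03-40 uM). Cultures were rat cortical neurons on MEA plates at DIV 13 or 15, recorded at 37 C, with DMSO as the negative control.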

[5] = CCTE_Shafer_MEA_acute_interburst_interval_mean: CCTE's Neural Acute Assay for Mean Interburst Interval, Shafer Lab (AID 2284016);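 note: percent change of mean interburst interval versus each well's own pre-dose baseline; curves fitted for decrease in interburst interval relative to DMSO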
How it was run: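 Percent change in mean single-electrode interburst interval was calculated per well from 40 min recordings before and after compound (0.03-40 uM). Recordings were made at 37 C on rat cortical cultures at DIV 13 or 15, with spikes detected at 8x rms threshold.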

[6] = CCTE_Shafer_MEA_acute_burst_percentage_mean: CCTE's Neural Acute Assay for Percentage of Spikes in a Burst, Shafer Lab (AID 2284017)
How it was run: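 Well-level mean burst percentage from a 40-min recording after compound (0.03-40 uM) expressed as percent change from a 40-min baseline at 37C. Cultures: primary rat cortical neurons on MEA, dosed on DIV 13 or 15; fitted downward relative to DMSO.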

[7] = CCTE_Shafer_MEA_acute_burst_percentage_std: CCTE's Neural Acute Assay for Standard Deviation of Burst Percentage, Shafer Lab (AID 2284018);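 note: fitted in the negative direction so actives lower burst percentage SD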
How it was run: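 Primary rat cortical neurons on 16-electrode MEA wells were recorded 40 min at baseline (DIV 13 or 15), then 40 min after compound (0.03-40 uM), at 37 C. Well value is SD across electrodes of spikes-in-bursts/total spikes; endpoint is percent change, DMSO-referenced.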

[8] = CCTE_Shafer_MEA_acute_per_network_burst_spike_number_mean: CCTE's Neural Acute Assay for Average Number of Spikes in a Network Burst, Shafer Lab (AID 2284019);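 note: curve fitted for loss of signal so actives reduce spikes per network burst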
How it was run: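 Acute exposure of rat primary cortical networks (DIV 13/15) on MEAs; adaptive spike detection at 8x rms noise, 37 C. Percent change in spikes per network burst after 40 min with compound (0.03-40 uM), negative direction vs DMSO.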

[9] = CCTE_Shafer_MEA_acute_per_network_burst_spike_number_std: CCTE's Neural Acute Assay for Standard Deviation of Number of Spikes in a Network Burst, Shafer Lab (AID 2284020);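 note: fitted for decrease in spike-number SD versus DMSO so actives lower it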
How it was run: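 Acute MEA exposure, rat cortical neurons, 0.03-40 uM. Per-well % change versus own baseline; DMSO as negative control.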

[10] = CCTE_Shafer_MEA_acute_per_network_burst_electrodes_number_mean: CCTE's Neural Acute Assay for Mean Number of Electrodes in a Network Burst, Shafer Lab (AID 2284021);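 note: curves fitted for decreases only so hits reduce electrodes per burst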
How it was run: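 Cultures of rat cortex neurons were exposed on DIV 13 or 15 to compounds at 0.03-40 uM in at least three wells each. Activity over 40 min before and 40 min after exposure at 37 C gave the percent change in electrodes per network burst.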

[11] = CCTE_Shafer_MEA_acute_network_burst_percentage: CCTE's Neural Acute Assay for Percentage of Network Bursts, Shafer Lab (AID 2284022);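 note: curves fitted for loss so actives lower network burst percentage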
How it was run: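 Cortical neurons from rat were grown over microelectrode arrays and used on day 13 or 15 in vitro. Wells with at least 10 active electrodes received test chemical at 0.03-40 uM. Activity during 40 min of exposure was compared with the preceding 40-min baseline.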

[12] = CCTE_Shafer_MEA_acute_cross_correlation_area: CCTE's Neural Acute Assay for Area of Cross Correlation, Shafer Lab (AID 2284024);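 note: rat primary cortical neuron networks on 48-well MEA at DIV 13 or 15 with 40 min exposure; area under pooled inter-electrode spike cross-correlation near zero lag as percent change from own baseline; curves fitted for loss of cross-correlation area so actives lower synchrony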
How it was run: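 Acute exposure of mature rat cortical networks (day 13 or 15 post-plating) to 0.03-40 uM compound. Spontaneous spiking on MEA, 40 min pre- and post-dose at 37 C.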

[13] = CCTE_Shafer_MEA_acute_cross_correlation_HWHM: CCTE's Neural Acute Assay for Cross Correlation at Half Width at Half Maximum, Shafer Lab (AID 2284026);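 note: spontaneous network firing of rat primary cortical neurons on multiwell microelectrode arrays; percent change per well from pre-dose baseline in spike cross-correlogram half width; hits are a decrease in cross-correlogram half width relative to DMSO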
How it was run: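 Primary cortex (rat), MEA, DIV 13/15; compound 0.03-40 uM; 40 min pre + 40 min post at 37 C; spike threshold 8x rms; wells need ≥10 active electrodes; endpoint = % change in cross-correlogram HWHM vs baseline, DMSO negative control.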

[14] = CCTE_Shafer_MEA_acute_synchrony_index: CCTE's Neural Acute Assay for Synchrony, Shafer Lab (AID 2284027);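 note: network synchrony index of spontaneous spiking in primary rat cortical neurons on MEAs; fitted for loss of signal so actives lower synchrony relative to DMSO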
How it was run: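 Acute exposure of rat primary cortical neurons (DIV 13 or 15) at 0.03-40 uM. Synchrony index, 40 min before vs after, as % change relative to DMSO control.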

Clc1ccc(Cl)c(Cl)c1Cl
outcome [1]: inactive

CCN(CC)CCOC(=O)c1ccc(N)cc1
outcome [1]: inactive
outcome [2]: inactive

Nc1ccc(S(N)(=O)=O)cc1
outcome [1]: inactive

Cc1ccc(C=O)cc1
outcome [1]: inactive
outcome [2]: inactive

CC1CC(OC(=O)c2ccccc2O)CC(C)(C)C1 (centres undefined)
outcome [1]: inactive
outcome [2]: inactive

CC(=O)/C=C/C1=C(C)CCCC1(C)C
outcome [1]: inactive
outcome [2]: inactive

O=C(O)COCCN1CCN(C(c2ccccc2)c2ccc(Cl)cc2)CC1 (centres undefined)
outcome [1]: inactive
outcome [2]: inactive

CCCc1c(OCCCOc2ccc(OCC(=O)O)cc2)ccc(C(C)=O)c1O
outcome [1]: inactive
outcome [2]: inactive

CCCCCCCCCCCCOCCO
outcome [1]: inactive

CC1(C)CCC(C)(C)c2cc(C(=O)Nc3ccc(C(=O)O)cc3)ccc21
outcome [1]: inactive

CC(C)(Oc1ccc(CCNC(=O)c2ccc(Cl)cc2)cc1)C(=O)O
outcome [1]: inactive
outcome [2]: inactive

CC(=O)C(=O)O
outcome [1]: inactive
outcome [2]: inactive

CC1CCC(C(C)(C)O)CC1 (centres undefined)
outcome [1]: inactive

Clc1ccc2c(c1)C(N1CCNCC1)=Nc1ccccc1O2
outcome [1]: inactive

CCCCNC(=O)NS(=O)(=O)c1ccc(C)cc1
outcome [1]: inactive
outcome [2]: inactive

CCCCCC(CO)CCC (centres undefined)
outcome [1]: inactive

CC(=O)O[C@]1(C(C)=O)CC[C@H]2[C@@H]3C[C@H](C)C4=CC(=O)CC[C@]4(C)[C@H]3CC[C@@]21C
outcome [1]: inactive

CC(c1cc2ccccc2s1)N(O)C(N)=O (centres undefined)
outcome [1]: inactive
outcome [2]: inactive

CN1[C@@H]2CC(OC(=O)[C@H](CO)c3ccccc3)C[C@H]1[C@@H]1O[C@@H]12 (some centres undefined)
outcome [1]: inactive
outcome [2]: inactive

CC(C)[C@H]1CC[C@@H](C)CC1=O
outcome [1]: inactive

O=Nc1ccc(Nc2ccccc2)cc1
outcome [1]: inactive

O=P(c1ccccc1)(c1ccccc1)c1ccccc1
outcome [1]: inactive
outcome [2]: inactive

C=O
outcome [1]: inactive

CCCCO
outcome [1]: inactive

Cc1cccc(C)c1C
outcome [1]: inactive

N#Cc1ccccc1
outcome [1]: inactive

c1ccc2[nH]ccc2c1
AC50 [1]: 55.3 µM (active)
outcome [1]: inactive

COc1ccc(O)cc1
outcome [1]: inactive
outcome [2]: inactive

CC1(C)[C@H]2CC[C@]1(C)[C@H](O)C2
outcome [1]: inactive

CN(C)CCOCCN(C)C
outcome [1]: inactive
outcome [2]: inactive

CCN(CC)c1ccc2c(-c3ccccc3C(=O)O)c3ccc(=[N+](CC)CC)cc-3oc2c1
outcome [1]: inactive
outcome [2]: inactive

Cc1cc(C2(c3cc(C)c(O)cc3C)OS(=O)(=O)c3ccccc32)c(C)cc1O
outcome [1]: inactive
outcome [2]: inactive
AC50 [3]: 148 nM (active)
outcome [4]: inactive
outcome [5]: inactive
outcome [6]: inactive
outcome [7]: inactive
AC50 [8]: 25.9 µM (active)
outcome [9]: inactive
outcome [10]: inactive
outcome [11]: inactive
outcome [12]: inactive
outcome [13]: inactive
outcome [14]: inactive

CCCCCCCCC
outcome [1]: inactive
outcome [2]: inactive

OCCN1CCNCC1
outcome [1]: inactive

CN(CCOc1ccc(CC2SC(=O)NC2=O)cc1)c1ccccn1 (centres undefined)
outcome [1]: inactive
outcome [2]: inactive

O=C(O)CCCCCCCC(=O)O
outcome [1]: inactive

CNCCCC12CCC(c3ccccc31)c1ccccc12
outcome [1]: inactive
outcome [2]: inactive
